The text below walks through data of PubChem BioAssay (NCATS).

Where “and” joins values, the source holds several entries; their conditions need not be identical. Equal entries are not always repeated. Inconclusive results are not listed. Calls of active or inactive are those of the source. Unless noted, the call rests on the fitted dose curve; in most records, active means well fitted curve in the direction sought with a large enough effect; inconclusive means small, poorly fitted or top-dose-only effect, or another doubt; inactive means no such curve, though single readings can be large; an effect the other way counts as inactive or inconclusive.

In experiment [1] the target is Vitamin D3 receptor (Homo sapiens) (UniProt P11473). The experiment can be described thus: qHTS assay for small molecule agonists of vitamin D receptor signaling (AID 588543; calls by dose curve;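 further: 0% = DMSO basal and 100% = reference agonist control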). In outline: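 VDR-UAS-bla HEK293T cells, 2000/well, 2% charcoal-stripped FBS; compound titration 16 h at 37 C; CCF4 beta-lactamase ratio read. Normalized to 50 nM 1-alpha,25-dihydroxyvitamin D3 (100%) and DMSO; Hill fit gives EC50, efficacy.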
(In qHTS, concentration-response curves come from the screen itself.)

Experiment [2] is described as follows: qHTS assay for small molecule antagonists of retinoid X receptor alpha signaling (AID 588546; active means well fitted inhibition curve with a large enough effect in the signal ratio, with a control signal flat, not every such curve was filed as active; the % refers to the signal ratio;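 further: cells stimulated with 9-cis-retinoic acid as agonist; on the % scale 0 is the no-effect control and ±100 the full control effect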). To be noted: HEK293T RXRa-UAS-bla, beta-lactamase ratio, antagonist mode; measured here: W530 green channel, cytotoxicity proxy. In outline:
(§1)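 Beta-lactamase reporter inhibition, read as CCF4 fluorescence ratio (ex 405, em 460/530 nm) after 2 h at RT. HEK293T UAS-bla cells, 2500/well, were stimulated with 9-cis-RA at 500 or 100 nM final alongside test compound for 18 h at 37 C.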

Experiment [3] has as its target Retinoic acid receptor RXR-alpha (Homo sapiens) (UniProt P19793). Described as above. To be noted: HEK293T RXRa-UAS-bla, beta-lactamase ratio, antagonist mode. The gist of the method:
as §1

The target in experiment [4] is Thyroid hormone receptor beta (Homo sapiens) (UniProt P10828). Briefly: qHTS assay for small molecule antagonists of thyroid hormone receptor beta signaling (AID 588547; active means well fitted inhibition curve with a large enough effect in the signal ratio, with a control signal flat, not every such curve was filed as active; the % refers to the signal ratio;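 further: cells stimulated with 0.4 nM T3 agonist during compound exposure; series mostly up to about 77 µM; on the % scale 0 is the no-effect control and ±100 the full control effect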). To be noted: TR-UAS-bla HEK293, beta-lactamase ratio, antagonist mode, 18 h. The gist of the method: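 Inhibition of T3-driven (0.4nM final) beta-lactamase reporter activity was measured over 0.59 nM to 92 uM compound after 18 h at 37 C. The cells were GripTite HEK293 TR-UAS-bla in charcoal/dextran-stripped serum, with CCF4 ratio read-out and IC50 from Hill fits.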
Sequence of Thyroid hormone receptor beta (Homo sapiens) (P10828 whole entry, looked up): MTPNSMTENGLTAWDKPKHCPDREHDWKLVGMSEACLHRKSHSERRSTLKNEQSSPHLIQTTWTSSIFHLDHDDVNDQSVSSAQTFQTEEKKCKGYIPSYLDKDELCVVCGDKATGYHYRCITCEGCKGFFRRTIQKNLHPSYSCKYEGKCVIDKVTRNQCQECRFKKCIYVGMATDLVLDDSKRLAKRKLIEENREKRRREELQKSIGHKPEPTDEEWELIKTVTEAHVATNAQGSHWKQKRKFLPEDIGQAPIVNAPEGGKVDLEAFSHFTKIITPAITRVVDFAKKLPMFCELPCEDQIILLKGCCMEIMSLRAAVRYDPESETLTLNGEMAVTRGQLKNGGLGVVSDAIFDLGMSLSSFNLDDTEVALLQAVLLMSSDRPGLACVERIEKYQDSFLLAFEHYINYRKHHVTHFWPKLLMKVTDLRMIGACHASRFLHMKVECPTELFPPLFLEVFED

Experiment [5] deals with Voltage-gated inwardly rectifying potassium channel KCNH2 (Homo sapiens) (UniProt Q12809). Briefly: qHTS Assay for Small Molecule Inhibitors of the Human hERG Channel Activity (AID 588834).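 Further: top concentration of the series differs between compounds; on the % scale 0 is the no-effect control and ±100 the full control effect; lower thallium flux fluorescence means stronger hERG block; nearly all actives have a fitted effect of over 50% in size.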 In outline: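 U2OS cells BacMam-transduced with hERG, 2000 cells/well, compound ~10 min at 37 °C before stimulation buffer. FluxOR thallium flux fluorescence read kinetically on FDSS; decrease indicates block; AC50 from Hill fits.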
Sequence of Voltage-gated inwardly rectifying potassium channel KCNH2 (Homo sapiens) (Q12809 whole entry, looked up): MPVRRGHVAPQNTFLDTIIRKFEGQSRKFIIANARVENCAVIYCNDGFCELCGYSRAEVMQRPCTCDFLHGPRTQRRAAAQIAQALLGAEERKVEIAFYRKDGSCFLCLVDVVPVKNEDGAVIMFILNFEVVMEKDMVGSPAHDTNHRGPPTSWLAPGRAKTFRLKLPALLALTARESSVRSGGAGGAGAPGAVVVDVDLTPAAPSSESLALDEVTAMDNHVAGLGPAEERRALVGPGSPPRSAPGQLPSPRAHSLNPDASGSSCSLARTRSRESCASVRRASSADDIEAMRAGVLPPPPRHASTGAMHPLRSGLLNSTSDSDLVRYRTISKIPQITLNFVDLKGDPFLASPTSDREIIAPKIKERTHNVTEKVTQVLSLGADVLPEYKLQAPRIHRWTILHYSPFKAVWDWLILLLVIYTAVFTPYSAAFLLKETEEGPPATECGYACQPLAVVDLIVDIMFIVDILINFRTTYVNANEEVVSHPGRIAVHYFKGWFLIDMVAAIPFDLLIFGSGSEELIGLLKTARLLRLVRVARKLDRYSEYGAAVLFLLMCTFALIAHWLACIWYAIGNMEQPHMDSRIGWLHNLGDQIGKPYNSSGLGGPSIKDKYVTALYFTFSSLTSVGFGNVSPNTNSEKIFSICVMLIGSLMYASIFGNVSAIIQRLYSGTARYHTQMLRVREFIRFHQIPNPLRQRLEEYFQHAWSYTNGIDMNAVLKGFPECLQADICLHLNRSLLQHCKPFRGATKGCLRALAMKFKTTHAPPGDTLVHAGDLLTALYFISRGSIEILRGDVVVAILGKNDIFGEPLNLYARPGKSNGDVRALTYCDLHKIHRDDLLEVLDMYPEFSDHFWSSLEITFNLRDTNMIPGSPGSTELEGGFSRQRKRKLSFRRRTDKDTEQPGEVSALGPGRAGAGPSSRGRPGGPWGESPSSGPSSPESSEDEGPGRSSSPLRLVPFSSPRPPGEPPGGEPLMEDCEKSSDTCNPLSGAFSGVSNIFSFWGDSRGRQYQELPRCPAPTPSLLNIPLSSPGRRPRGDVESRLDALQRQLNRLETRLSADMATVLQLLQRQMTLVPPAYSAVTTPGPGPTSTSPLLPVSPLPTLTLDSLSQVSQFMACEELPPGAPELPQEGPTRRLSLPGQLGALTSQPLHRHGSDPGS

A short description of experiment [6]: qHTS assay for small molecule disruptors of the mitochondrial membrane potential - 1 hr assay (AID 651754; calls by dose curve; further: on the % scale 0 is the no-effect control and ±100 the full control effect; nearly all actives have a fitted effect of over 35% in size). In outline: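 Steps: seed HepG2 cells and let attach overnight; pin-transfer compound or vehicle; incubate 1 hr at 37C; add Mito-MPS dye for 30 min; read two-channel fluorescence for monomer and aggregate forms.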
The nature of experiment [7]: qHTS assay for small molecule disruptors of the mitochondrial membrane potential - 5 hr assay (AID 651755; calls by dose curve; further: on the % scale 0 is the no-effect control and ±100 the full control effect; nearly all actives have a fitted effect of over 40% in size). The gist of the method: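 HepG2, 2,000 cells/well, overnight attach; cpd or DMSO 5 hr, 37C/5% CO2; Mito-MPS 30 min 37C; fluor 490/535 + 540/590 nm.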
Experiment [8] addresses Tumor necrosis factor (Homo sapiens) (UniProt P01375). The experiment can be described thus: qHTS assay to identify small molecules that stimulate Tumor Necrosis Factor-alpha (TNF-alpha) secretion (AID 651757; active means well fitted curve in the direction sought with a large enough effect in the signal ratio; the % refers to the signal ratio; further: 0% is about no effect). In outline:
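Secreted TNF-alpha from compound-treated THP-1 cells (17 hrs, 37 C) was quantified with a homogeneous time-resolved fluorescence antibody assay.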

Experiment [9] can be described thus: qHTS assay for environmental chemicals that activate the Aryl hydrocarbon Receptor (AhR) signaling pathway (AID 651777). Further: % of control where 0% means no effect; nearly all actives have a fitted effect of over 15% in size. To be noted: 1A2-DRE human hepatoma cells, luciferase, 24 h; activation: stronger effect = higher value. In outline:
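Following a 24 hr incubation with test chemicals at 37 C and 5% CO2, 1A2-DRE human hepatoma cells received One-Glo reagent; after 30 min at room temperature, luciferase output reflected CYP1A2 induction via AhR.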

Experiment [10] deals with Peroxisome proliferator-activated receptor alpha (Homo sapiens) (UniProt Q07869). Briefly: qHTS assay for small molecule agonists of the peroxisome proliferator-activated receptor alpha (PPARalpha) signaling pathway (AID 651778). Further: % of control where 0% means no effect. To be noted: PathHunter PPARalpha complementation, chemiluminescence, 6 h; stronger effect = higher value. The gist of the method: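 Chemiluminescence from complemented enzyme reported PPARalpha activation in cells after 6 hr of compound treatment at 37 C. The detection reagent was incubated for 60 min at room temperature, and compounds were scored as agonists.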
Sequence of Peroxisome proliferator-activated receptor alpha (Homo sapiens) (Q07869 whole entry, looked up): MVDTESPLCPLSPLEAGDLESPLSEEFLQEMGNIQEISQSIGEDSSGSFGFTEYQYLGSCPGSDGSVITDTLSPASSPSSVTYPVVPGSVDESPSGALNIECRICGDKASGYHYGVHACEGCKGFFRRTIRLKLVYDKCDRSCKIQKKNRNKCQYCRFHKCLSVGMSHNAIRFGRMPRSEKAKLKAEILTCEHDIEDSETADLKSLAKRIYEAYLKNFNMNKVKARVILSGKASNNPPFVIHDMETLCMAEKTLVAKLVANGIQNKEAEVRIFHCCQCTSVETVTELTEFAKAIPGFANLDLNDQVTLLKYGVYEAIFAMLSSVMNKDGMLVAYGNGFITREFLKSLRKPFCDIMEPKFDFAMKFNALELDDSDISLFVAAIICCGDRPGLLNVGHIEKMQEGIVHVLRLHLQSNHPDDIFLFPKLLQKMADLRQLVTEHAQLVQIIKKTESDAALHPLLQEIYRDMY

Experiment [11] has as its target Nuclear receptor ROR-gamma (Homo sapiens) (UniProt P51449). The experiment can be described thus: qHTS assay for small molecule antagonists of the retinoid-related orphan receptor gamma (ROR-gamma) signaling pathway (AID 651802). Further: series mostly up to about 92 µM; on the % scale 0 is the no-effect control and ±100 the full control effect; nearly all actives have a fitted effect of over 60% in size. The gist of the method:
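Antagonism is scored as a fall in luminescence from a RORE-luciferase reporter in CHO cells expressing ROR under a TET-inducible promoter, measured 16hr after doxycycline induction in the presence of compound.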

Experiment [12] is described as follows: qHTS assay for small molecule agonists of the antioxidant response element (ARE) signaling pathway measured by Nrf2-dependant transcriptional activity (AID 720636; active means well fitted curve in the direction sought with a large enough effect in the repeat runs; an effect the other way counts as inactive or inconclusive;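 further: HepG2 cells with an ARE-driven luciferase reporter; % of control where 0% means no effect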). In outline: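 ONE-Glo luminescence, read 30 min after reagent addition at room temperature, reflected ARE reporter activity in HepG2 cells that had been incubated with compound for 16 hr at 37 C in 1% dialyzed FBS.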

Experiment [13] can be described thus: qHTS assay for small molecule antagonists of the retinoid-related orphan receptor gamma (ROR-gamma) signaling pathway - cell viability counter screen (AID 720652; active means well fitted curve in the direction sought with a large enough effect in the repeat runs; an effect the other way counts as inactive or inconclusive;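 further: series mostly up to about 92 µM; compound exposure lasted 16 hr before ATP read; on the % scale 0 is the no-effect control and ±100 the full control effect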). In outline: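 Cytotoxicity is quantified via intracellular ATP (CellTiter-Glo luminescence) in doxycycline-induced CHO ROR response element-luciferase reporter cells treated with compound for 16 hr at 37 C, 5% CO2.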

Experiment [14] in a line: qHTS assay for small molecule agonists of the antioxidant response element (ARE) signaling pathway measured by Nrf2-dependant transcriptional activity - cell viability counter screen (AID 720653; active means well fitted curve in the direction sought with a large enough effect in the repeat runs; an effect the other way counts as inactive or inconclusive; further: on the % scale 0 is the no-effect control and ±100 the full control effect). The note with it: ARE-bla HepG2 viability, CellTiter-Glo ATP luminescence, 16 h; stronger effect = lower value. In outline:
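Cytotoxicity counter screen: intracellular ATP quantified by CellTiter-Glo luminescence in the same ARE-bla HepG2 plates, after 16 h compound exposure and a 2 h beta-lactamase substrate step.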

Experiment [15] is described as follows: qHTS assay for cell viability of HEK293 cells (AID 743288). Further: on the % scale 0 is the no-effect control and ±100 the full control effect; nearly all actives have a fitted effect of over 50% in size. The note with it: ATP luminescence (CellTiter-Glo), 18 h; max response: stronger effect = lower value. In outline: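 Parental HEK293 cells, 2,000 per well, preincubated at least 5 h at 37 C, then exposed to compounds in DMSO for 18 h at 37 C. Viability by CellTiter-Glo ATP luminescence after 30 min at room temperature.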

Experiment [16] is described as follows: qHTS assay for cell viability of the p53RE-bla HCT-116 cell line (AID 743292). Further: potency means the concentration at half of the fitted maximal effect; nearly all actives have a fitted effect of over 55% in size. The gist of the method:
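After plating at 4,000 cells per well and a 5 h rest at 37 C, HCT-116 cells carrying p53RE-bla received test chemicals in DMSO. Sixteen hours later at 37 C, CellTiter-Glo was added and luminescence recorded following 30 min at room temperature.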

Experiment [17] concerns the target Rap guanine nucleotide exchange factor 3 (Homo sapiens) (UniProt O95398). Briefly: Confirmatory qHTS for agonist of cAMP-regulated guanine nucleotide exchange factor 3 (EPAC1) (AID 1645881).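 Further: EPAC1 catalysed release of BODIPY-GDP from Rap1B seen as fluorescence loss; 100% = effect of cAMP agonist control; nearly all actives have a fitted effect of over 75% in size.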
For experiment [18], the target named is Rap guanine nucleotide exchange factor 4 (Homo sapiens) (UniProt Q8WZA2). Briefly: Confirmatory qHTS for agonist of cAMP-regulated guanine nucleotide exchange factor 4 (EPAC2) (AID 1645884).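 Further: nucleotide exchange releases bodipy-GDP from Rap1 and this lowers its fluorescence; on the % scale 0 is the no-effect control and ±100 the full control effect; nearly all actives have a fitted effect of over 65% in size.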
Sequence of Rap guanine nucleotide exchange factor 4 (Homo sapiens) (Q8WZA2 whole entry, looked up): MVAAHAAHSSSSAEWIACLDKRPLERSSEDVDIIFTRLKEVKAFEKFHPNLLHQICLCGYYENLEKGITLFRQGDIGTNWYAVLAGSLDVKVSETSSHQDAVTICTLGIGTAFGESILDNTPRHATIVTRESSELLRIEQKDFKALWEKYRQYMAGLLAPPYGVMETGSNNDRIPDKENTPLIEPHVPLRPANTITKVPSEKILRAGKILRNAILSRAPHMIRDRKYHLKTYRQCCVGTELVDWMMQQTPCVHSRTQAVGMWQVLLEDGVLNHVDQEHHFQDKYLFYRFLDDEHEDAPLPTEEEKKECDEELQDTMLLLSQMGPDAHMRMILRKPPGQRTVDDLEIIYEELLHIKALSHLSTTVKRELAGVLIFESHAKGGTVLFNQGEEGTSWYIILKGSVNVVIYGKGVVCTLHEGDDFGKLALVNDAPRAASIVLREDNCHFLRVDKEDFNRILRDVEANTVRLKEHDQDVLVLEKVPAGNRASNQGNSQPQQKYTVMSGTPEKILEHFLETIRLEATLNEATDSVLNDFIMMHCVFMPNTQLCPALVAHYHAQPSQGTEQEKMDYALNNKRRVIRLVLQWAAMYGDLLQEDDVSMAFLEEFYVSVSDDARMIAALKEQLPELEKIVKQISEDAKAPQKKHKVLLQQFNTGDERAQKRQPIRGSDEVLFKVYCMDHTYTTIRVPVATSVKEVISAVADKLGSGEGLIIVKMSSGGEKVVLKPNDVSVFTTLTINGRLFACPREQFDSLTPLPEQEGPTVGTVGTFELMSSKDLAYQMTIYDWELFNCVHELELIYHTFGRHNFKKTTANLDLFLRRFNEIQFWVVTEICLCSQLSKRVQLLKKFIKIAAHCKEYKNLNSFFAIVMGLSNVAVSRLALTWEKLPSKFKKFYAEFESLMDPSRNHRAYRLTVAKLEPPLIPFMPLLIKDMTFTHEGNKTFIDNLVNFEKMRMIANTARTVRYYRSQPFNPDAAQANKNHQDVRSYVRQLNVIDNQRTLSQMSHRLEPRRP
The target is the same in experiment [19]. Briefly: Confirmatory qHTS for antagonist of cAMP-regulated guanine nucleotide exchange factor 4 (EPAC2) (AID 1645885). Further: potency means the concentration at half of the fitted maximal effect; nearly all actives have a fitted effect of over 25% in size.
The target in experiment [20] is Rap guanine nucleotide exchange factor 3 (Homo sapiens) (UniProt O95398). The experiment can be described thus: Counterscreen qHTS for antagonist of cAMP-regulated guanine nucleotide exchange factor 3 (EPAC1) (AID 1645888).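 Further: fluorescence loss as bound BODIPY-GDP is released from Rap1B; % of control where 0% means no effect.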 The gist of the method:
(§2)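 Rap1B-BODIPY-GDP 250 nM + GDP 50 uM; cpds 7-pt, final 9.74 nM–152 uM (activator mode) or from 7.32 nM upwards (inhibitor mode); RT; FI 480/540 nm at 5 and 30 min, then ± cAMP, reread.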
(Counterscreens check selectivity or assay interference.)

For experiment [21] the target is unchanged. The experiment can be described thus: Counterscreen qHTS for agonist of cAMP-regulated guanine nucleotide exchange factor 3 (EPAC1) (AID 1645889). Further: % of control where 0% means no effect; nearly all actives have a fitted effect of over 40% in size. In outline:
as §2

In experiment [22] the target is Nuclear receptor subfamily 1 group I member 2 (Rattus norvegicus) (UniProt Q9R1A7). Briefly: qHTS assay for small molecule activators of the rat pregnane X receptor (rPXR) signaling pathway (AID 651751; call rule not given here; further: 0% is about no effect). To be noted: rPXR reporter cells, luciferase (One-Glo), 24 h.
Sequence of Nuclear receptor subfamily 1 group I member 2 (Rattus norvegicus) (Q9R1A7 whole entry, looked up): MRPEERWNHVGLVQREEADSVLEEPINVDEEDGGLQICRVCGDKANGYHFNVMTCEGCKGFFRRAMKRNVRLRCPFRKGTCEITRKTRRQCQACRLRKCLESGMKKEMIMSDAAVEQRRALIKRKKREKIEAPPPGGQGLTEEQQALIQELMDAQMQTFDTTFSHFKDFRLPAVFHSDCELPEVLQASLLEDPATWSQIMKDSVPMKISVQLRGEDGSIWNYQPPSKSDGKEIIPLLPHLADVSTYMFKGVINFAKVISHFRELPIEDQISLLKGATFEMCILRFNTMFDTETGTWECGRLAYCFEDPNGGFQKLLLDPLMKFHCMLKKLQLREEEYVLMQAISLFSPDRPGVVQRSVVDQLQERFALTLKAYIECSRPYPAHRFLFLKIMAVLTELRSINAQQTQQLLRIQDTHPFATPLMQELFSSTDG
Experiment [23] in a line: qHTS assay for small molecule activators of the human pregnane X receptor (PXR) signaling pathway (AID 720659; call rule not given here; further: 0% is about no effect).

Sequence of Rap guanine nucleotide exchange factor 3 (Homo sapiens) (O95398 whole entry, looked up): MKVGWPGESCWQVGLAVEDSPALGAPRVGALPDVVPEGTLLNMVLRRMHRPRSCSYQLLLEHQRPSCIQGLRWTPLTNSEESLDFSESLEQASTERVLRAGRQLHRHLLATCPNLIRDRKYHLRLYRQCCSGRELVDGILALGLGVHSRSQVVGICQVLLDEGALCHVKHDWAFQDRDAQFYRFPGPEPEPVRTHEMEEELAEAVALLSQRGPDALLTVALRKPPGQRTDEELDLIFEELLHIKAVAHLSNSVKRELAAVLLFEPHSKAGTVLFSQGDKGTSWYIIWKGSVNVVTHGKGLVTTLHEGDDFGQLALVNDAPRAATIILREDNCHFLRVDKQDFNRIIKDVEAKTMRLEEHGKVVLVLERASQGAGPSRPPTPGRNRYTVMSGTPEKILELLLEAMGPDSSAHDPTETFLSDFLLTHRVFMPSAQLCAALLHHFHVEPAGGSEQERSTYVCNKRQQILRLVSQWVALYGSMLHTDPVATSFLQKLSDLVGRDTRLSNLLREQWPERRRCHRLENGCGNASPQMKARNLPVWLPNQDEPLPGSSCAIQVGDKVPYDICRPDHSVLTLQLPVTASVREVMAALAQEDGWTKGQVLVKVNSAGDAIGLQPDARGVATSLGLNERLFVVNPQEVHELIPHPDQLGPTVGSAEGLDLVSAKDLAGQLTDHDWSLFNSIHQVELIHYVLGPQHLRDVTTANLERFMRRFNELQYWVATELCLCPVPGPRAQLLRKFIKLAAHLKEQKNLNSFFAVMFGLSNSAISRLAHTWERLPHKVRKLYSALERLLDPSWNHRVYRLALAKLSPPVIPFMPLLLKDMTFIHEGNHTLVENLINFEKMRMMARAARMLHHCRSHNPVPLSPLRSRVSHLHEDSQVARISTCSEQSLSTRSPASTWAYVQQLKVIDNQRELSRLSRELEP
Sequence of Retinoic acid receptor RXR-alpha (Homo sapiens) (P19793 whole entry, looked up): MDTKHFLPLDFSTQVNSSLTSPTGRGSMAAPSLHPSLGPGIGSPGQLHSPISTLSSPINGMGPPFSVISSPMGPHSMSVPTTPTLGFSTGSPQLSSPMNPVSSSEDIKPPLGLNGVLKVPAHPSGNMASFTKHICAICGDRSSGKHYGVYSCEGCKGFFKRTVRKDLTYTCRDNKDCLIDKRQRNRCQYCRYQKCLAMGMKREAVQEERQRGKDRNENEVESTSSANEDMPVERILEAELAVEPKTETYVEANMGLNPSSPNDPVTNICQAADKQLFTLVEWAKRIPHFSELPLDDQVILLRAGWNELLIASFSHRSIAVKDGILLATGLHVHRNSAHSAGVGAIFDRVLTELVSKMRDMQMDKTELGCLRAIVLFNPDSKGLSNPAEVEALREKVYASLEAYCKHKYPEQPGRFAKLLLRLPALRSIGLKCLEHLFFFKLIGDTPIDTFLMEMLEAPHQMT

In the case of `Clc1cc(Cl)c(-c2cc(Cl)c(Cl)cc2Cl)cc1Cl`, the outcome in experiment [1], in experiment [8], in experiment [12], in experiment [20] and in [23] was inactive. The max response in experiment [2] was 9.9%; in experiment [3], 12.5% (inactive); in experiment [10], -1.16% (inactive) and 9.79% (inactive); in experiment [14], -2.79% (inactive) and -2.97% (inactive); in experiment [15] it was -28.5% (inactive) and -15.8% (inactive); in [22] it was 2.83% (inactive) and 5.76% (inactive). In addition, in experiment [4], the activity change % (negative = inhibition) was -3% (inactive) and 18.9% (inactive). In addition, the Potency result in [5], in [6], in experiment [7], in experiment [11], in experiment [13] and in experiment [17] was “inactive” each time. Moreover, the Potency result in [18] and in experiment [21] was “inactive” each time. Also, the activation in [9] was -0.0322% (inactive) and 0.521% (inactive). Besides, the values for the Potency in experiment [16] and in experiment [19] were 44.7 µM (active) and 4.78 µM (active), respectively.
